Bioassay records (PubChem)
The list is not random: actives were taken first. Their share in the collection is about 3.4%.
FBW7 act: FBW7 E3 ligase activators, primary screen, biochemical, AlphaScreen, human | normalized activity (activation), % at 26.1 µM | AlphaScreen FBW7–phospho-cyclin E peptide binding, activator screen | actives 0.13% (n = 650,000) | F-box/WD repeat-containing protein 7 (Homo sapiens), Q969H0 | AID 1259310, 2017; in the data active = normalized activity above about 1.9%;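 note: purified mutant Fbw7 with reduced substrate affinity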
GPR151 activ: activators of human GPR151, primary screen, cell-based, PathHunter beta-arrestin, luminescence. G-protein coupled receptor 151 (Homo sapiens), Q8TDV0. PathHunter beta-arrestin GPR151 cells. activation, % at 11.2 µM. actives 1% (n = 650,000). AID 1508602, 2020; in the data active = activation above about 4.9%
MITF primary: MITF inhibitors, primary screen, biochemical, AlphaScreen, human; AlphaScreen MITF homodimerization, bead proximity signal; inhibition, % at 2.6 µM; actives 0.91% (n = 650,000); AID 1259374, 2018; in the data active = inhibition above about 50%
Target sequence (O75030 whole entry, looked up): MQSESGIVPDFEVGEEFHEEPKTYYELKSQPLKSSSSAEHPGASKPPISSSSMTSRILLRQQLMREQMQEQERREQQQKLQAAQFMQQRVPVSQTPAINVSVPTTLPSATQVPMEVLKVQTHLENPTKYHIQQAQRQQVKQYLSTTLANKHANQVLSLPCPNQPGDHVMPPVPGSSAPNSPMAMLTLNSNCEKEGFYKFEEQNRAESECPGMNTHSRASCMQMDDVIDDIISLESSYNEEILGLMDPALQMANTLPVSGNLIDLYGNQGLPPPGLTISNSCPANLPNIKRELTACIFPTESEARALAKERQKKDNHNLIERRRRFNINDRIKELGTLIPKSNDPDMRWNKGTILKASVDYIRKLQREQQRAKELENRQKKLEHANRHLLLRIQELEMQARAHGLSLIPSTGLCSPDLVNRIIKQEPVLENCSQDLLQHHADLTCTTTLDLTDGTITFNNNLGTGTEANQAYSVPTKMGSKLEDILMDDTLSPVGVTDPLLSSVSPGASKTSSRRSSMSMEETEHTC
TEAD-YAP inh: TEAD-YAP interaction inhibition, primary screen, TEAD-YAP interaction inhibitor project, luminescence, HEK-TIYL cells. TEAD-Gal4/YAP UAS-luciferase luminescence. actives 1.4% (n = 640,000). inhibition, % at 9.12 µM; in the data active = inhibition above about 32%
Of the large screens only hits and unclear results are named; the others gave an inactive call.

CCC(=O)Nc1ccc2nc3c(=O)n(C4CCCCCC4)c(=O)[nH]c3nc2c1	none
COc1nn(C)cc1C(=O)NCCC1CCCCN1S(=O)(=O)c1ccc(C)cc1 (configuration not stated)	none
CC(=O)N/N=C/c1ccc(-c2ccc([N+](=O)[O-])cc2Br)o1	none
Cc1ccc(N2C(=O)C(Cl)=C(N(C)c3ccccc3)C2=O)cc1	TEAD-YAP inh 52
CC(C)(C)c1ccc(NC(=O)Nc2ccccc2[N+](=O)[O-])cc1	TEAD-YAP inh 62
NC(=O)C[C@H](NC(=O)c1ccc(Cl)cc1)C(=O)OCC(=O)c1ccccc1	none
CC(=O)Nc1cc([N+](=O)[O-])ccc1C(=O)O	none
COc1ccc(C(=O)NCc2ccc(S(N)(=O)=O)cc2)cc1OC	FBW7 act 2.4
c1ccc2[nH]c(CNc3nc(N4CCOCC4)nc4c3ncn4-c3ccsc3)nc2c1	TEAD-YAP inh 88
C(=N\Nc1nn[nH]n1)/c1ccc(N2CCOCC2)cc1	MITF primary 57.9
Cc1ccc(NC(=O)CC(NCCc2ccccc2)C(=O)O)cc1C (configuration not stated)	none
C=CCN=c1scc(-c2ccco2)n1/N=C/c1ccc(O)c(O)c1O	TEAD-YAP inh 54.8
Cc1ccc(CNC(=O)CSCc2ccc(F)cc2)cc1	none
Cc1ccc(/C=C2\SC(=S)N(CCCC(=O)Nc3cccnc3)C2=O)cc1	TEAD-YAP inh 34
COc1cc(CN2CCN(S(=O)(=O)c3ccc([N+](=O)[O-])cc3)CC2)cc(OC)c1OC	none
CCNC(=O)/C(C#N)=C/c1c(Oc2cc(C)ccc2C(C)C)nc2ccccn2c1=O	TEAD-YAP inh 46.3
COc1ccccc1-n1cnc(N)c1C(=O)c1ccccc1	TEAD-YAP inh 53
CCOc1ccccc1NC(=O)Nc1ccc(CN2CCN(c3ccccn3)CC2)cc1	none
Oc1c(C(c2ccccc2)N2CCOCC2)ccc2cccnc12 (configuration not stated)	TEAD-YAP inh 87
Fc1cccc(-c2cnn3c(NCCc4cccnc4)ccnc23)c1	none
CN1CCN(C(CNS(=O)(=O)c2ccc(Cl)cc2)c2ccc3c(c2)OCO3)CC1 (configuration not stated)	FBW7 act 2.4
CCc1nn(CC(=O)NC(C)CC)c(=O)c2cc3sccc3n12 (configuration not stated)	none
Cc1ccccc1-c1noc(-c2ccc(OC(=O)c3ccccc3)cc2)n1	none
O=C(N/N=C/c1cc(Cl)ccc1O)c1ccc(F)cc1	TEAD-YAP inh 67
COC(=O)C1CCN(S(=O)(=O)c2ccc(C)cc2)CC1	none
CCN(CC)C(=O)C(NC(=O)c1ccc(C)cc1)C12CC3CC(CC(C3)C1)C2 (configuration not stated)	none
O=C(CC(=O)c1c[nH]c2ccccc12)c1ccccc1	none
Cc1cccc2cc(C#N)c(SCC(=O)N3CC(=O)Nc4ccccc43)nc12	TEAD-YAP inh 53
O=C(NC1CCCCC1)c1ccc2c(=O)n(Cc3ccccc3)c(SCc3cccc(Cl)c3)nc2c1	none
COc1ccc(-c2c(Nc3ccc(F)c(Cl)c3)c(=O)c2=O)cc1	MITF primary 72.4
O=C(Cc1ccccc1)N/N=C/c1c[nH]c2ccc(Br)cc12	none
COc1ccc(NC(=O)c2cc([N+](=O)[O-])ccc2Cl)cc1	TEAD-YAP inh 34
CN1CCN(c2ncn(-c3ccc(Nc4ncc(F)c(-c5cc(F)cc(N6CCOCC6)c5)n4)cc3)n2)CC1	TEAD-YAP inh 77
COc1cccc(OC)c1C(=O)N1C[C@@H]2C[C@H]1C(=O)N2c1ccccc1Cl	TEAD-YAP inh 33
COc1ccc(CN2CCCN(C)CC2)c(OC)c1	none
COC(CNC(=O)c1ccc2c(c1)N=C(C)c1c(C)ccc(C)c1S2)OC	TEAD-YAP inh 58.5
Cc1cc(/C=C2\C(=O)NC(=O)N(Cc3ccco3)C2=O)c(C)n1C1CC1	MITF primary 62
O=C(O)C1Nc2c(O)ccc(Br)c2C2C=CCC12 (configuration not stated)	MITF primary 85.7
COC(=O)[C@@H]1C[C@@H](NC(=O)c2ccc3ccccc3c2O)CN1Cc1cc(F)ccc1F	TEAD-YAP inh 42
CCCOc1ccc(/C=N/Nc2nc(C)cc(=O)[nH]2)c(O)c1	TEAD-YAP inh 86
O=C(OCc1cc(=O)n2c(n1)sc1ccccc12)C12CC3CC(CC(O)(C3)C1)C2	TEAD-YAP inh 75
CCOc1ccc2ccc(OCC)c(C=C3C(=O)NC(=O)NC3=O)c2c1	none
CCOC(=O)c1c(C)oc2cc(C)c(NS(=O)(=O)c3cccs3)cc12	TEAD-YAP inh 46
O=C(CCN1CCc2ccccc2C1)c1ccc2c(c1)OCCO2	none
